Bioassay records (PubChem BioAssay)
RGS4 inhibitor: Inhibitors of Regulator of G Protein Signaling (RGS) 4: qHTS | 0.039% of 390,000 active | Potency, µM (series often up to 114 µM), for the others: at the top dose activity change, negative = inhibition, hits mostly inhibitors | Transcreener GDP fluorescence polarization, RGS4-accelerated GTP hydrolysis | AID 504845, 2011 | Regulator of G-protein signaling 4 (Homo sapiens), P49798; active = well fitted inhibition curve with a large enough effect; inconclusive = small, poorly fitted or top-dose-only effect; inactive = no such curve, though single readings can be large or run the other way; note: potency is the fitted concentration of half-maximal effect; % is set by controls: 0 for no effect and ±100 for the full control effect; nearly all actives have a fitted effect of over 75% in size
Target sequence (P49798 whole entry, looked up): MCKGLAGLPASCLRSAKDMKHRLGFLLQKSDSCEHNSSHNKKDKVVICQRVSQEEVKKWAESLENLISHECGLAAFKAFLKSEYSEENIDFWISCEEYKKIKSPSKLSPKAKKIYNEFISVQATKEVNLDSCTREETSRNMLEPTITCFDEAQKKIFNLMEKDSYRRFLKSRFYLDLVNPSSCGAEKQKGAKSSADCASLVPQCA
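MLSMR compounds (23 nl, pin-transferred) preincubated 10 min at room temperature with a 500nM (2x) first reagent, then RGS4 at 900nM (2x) plus Transcreener GDP mix added; fluorescence polarization (620/688 nm) read before and after 90 min at 30 °C.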
DRD3 antagonist: qHTS of D3 Dopamine Receptor Antagonist: qHTS; AID 652054, 2013; D3R cells, DiscoveRx beta-arrestin luminescence, antagonist mode; hits give low values; 2.5% of 360,000 active; max response, negative = inhibition, %; D(3) dopamine receptor (Homo sapiens), P35462; in the data active = max response below about -50%; inconclusive = no clear call, values can overlap the other calls; note: % is set by controls: 0 for no effect and ±100 for the full control effect
Target sequence (P35462 whole entry, looked up): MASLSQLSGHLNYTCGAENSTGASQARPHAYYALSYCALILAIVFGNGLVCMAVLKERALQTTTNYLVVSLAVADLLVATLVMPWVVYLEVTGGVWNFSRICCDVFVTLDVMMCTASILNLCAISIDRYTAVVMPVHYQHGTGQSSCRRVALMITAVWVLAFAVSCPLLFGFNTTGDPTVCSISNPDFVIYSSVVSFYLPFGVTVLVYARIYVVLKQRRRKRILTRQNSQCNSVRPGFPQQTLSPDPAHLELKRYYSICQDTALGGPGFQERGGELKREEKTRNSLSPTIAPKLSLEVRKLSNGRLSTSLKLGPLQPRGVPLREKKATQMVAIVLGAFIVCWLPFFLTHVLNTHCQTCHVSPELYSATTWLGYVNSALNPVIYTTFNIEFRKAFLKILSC
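Cells plated overnight at 1500 cells/well, then exposed to library compounds with dopamine controls for 90 minutes at 37 degrees C. DiscoveRx reagent added for 30–60 minutes at room temperature; luminescence read, quantitative HTS format.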
uPA surface inh: qHTS for Inhibitors of Cell Surface uPA Generation. cell surface uPA generation assay, qHTS. Potency, µM (series often up to 38.3 µM), without a hit: at the highest dose activity change, negative = inhibition, hits mostly inhibitors. 0.31% of 330,000 active. AID 540303, 2011; active = well fitted inhibition curve with a large enough effect; inconclusive = small, poorly fitted or top-dose-only effect; inactive = no such curve, though single readings can be large or run the other way; tested in mouse RAW 264.7 cells; note: potency is the fitted concentration of half-maximal effect; % is set by controls: 0 for no effect and ±100 for the full control effect; nearly all actives have a fitted effect of over 55% in size
D3 ag: qHTS of D3 Dopamine Receptor Agonist: qHTS. D(3) dopamine receptor (Homo sapiens), P35462. max activation, %. D3R DiscoveRx beta-arrestin cells, luminescence, 90 min. 0.58% of 410,000 active; in the data active = max activation above about 30%; note: 0% is about no effect
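Agonist mode: compounds and dopamine controls were applied to plated cells for 90 min at 37 degrees C after an overnight attachment at 1500 cells/well. Luminescent read-out followed 30 - 60 minutes at room temperature with DiscoveRx detection reagent.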
The depositor's hits bear a star; i = inactive; ? = inconclusive; nt = no result given; [ ] = dose if it differs, or a comment. Only some compounds are listed: those with a hit (about 3.1% of all), similar ones and a draw of the others.

SMILES | RGS4 inhibitor | DRD3 antagonist | uPA surface inh | D3 ag
Cc1cc(NC(=O)C2CC=CCC2C(=O)O)no1 (configuration not stated) | 21% | -54* | -1% | 2
COc1ccc2c(c1)CC(NC(=O)Nc1ccc(NC(C)=O)cc1)CO2 (configuration not stated) | 7% | nt | nt | -10
COc1cccc(CNc2ccc3[nH]c(=O)[nH]c3c2)c1OCc1ccc(F)cc1 | -34%[56.9 µM] | -54* | 5% | -12
Cc1ccc(NC(=S)C2=C(O)c3ccccc3N(C)S2(=O)=O)cc1 | -15% | -73* | -3% | -3
COc1cc2cc(CCCOC(=O)c3cc(OC)c(OC)c(OC)c3)oc(=O)c2cc1OC | 13% | 16 | 12% | 55*
COc1ccc(OC)c(C(C)NC(=O)c2ccc(Br)cc2)c1 (configuration not stated) | -20% | 5 | 3% | 3
CC(Sc1nnc2ccccn12)C(=O)Nc1ncc(Cl)cc1Cl (configuration not stated) | -13% | -50* | 5% | -5
CN(C)c1ccc(C(C[N+](=O)[O-])c2c(N)n(C)c(=O)n(C)c2=O)c(F)c1C#N (configuration not stated) | -21% | -14 | ? | 1
O=[N+]([O-])c1cccc(/C=C/c2nc(C=Nc3ccccc3)c(O)o2)c1 | -4% | 31 | nt | 31*
CN(NC(=O)/C=C/C(=O)O)c1ncc(C(F)(F)F)cc1Cl | 2% | -3 | 1% | 2
CCn1c(SCC(=O)Nc2c(C)cccc2C)nnc1-c1nonc1NC(C)=O | 18% | nt | nt | -2
COc1ccc(-c2sc3ccc(OC)cc3c2C#Cc2cncn2C)cc1 | -28% | 120 | -21% | 34*
COc1ccc(-c2nc(SCC(=O)NCc3ccccc3Cl)n[nH]2)cc1 | 3% | nt | nt | -1
CCOc1cc(/C=C2/NC(=O)NC2=O)cc([N+](=O)[O-])c1O | -3% | -86* | 0% | -20
CCOC(=O)C1CCN(C/C=C/c2ccccc2[N+](=O)[O-])CC1 | -34% | -56* | -1% | -12
OC(CNC1CCCc2ccccc21)COc1c(Cl)cccc1Cl (configuration not stated) | 14% | -78* | 13% | -24
Cc1oc2c(c1C(=O)N1CCC(C)CC1)C(=O)c1ccccc1C2=O | -2% | -6 | 10µM* | 4
CC(C)(S)C(=O)N[C@@H](CS)C(=O)O | nt | nt | nt | 6
CCOC(=O)C1CCN(Cc2cnc(Oc3ccc(OC)cc3)s2)CC1 | -15% | -55* | 6% | 3
CC[C@@H](C)CCCCC(=O)N[C@H](CCN)C(=O)N[C@@H](C(=O)N[C@H](CCN)C(=O)N[C@@H]1CCNC(=O)C([C@@H](C)O)NC(=O)[C@@H](CCN)NC(=O)[C@@H](CCN)NC(=O)[C@@H](CC(C)C)NC(=O)[C@@H](Cc2ccccc2)NC(=O)[C@@H](CCN)NC1=O)[C@@H](C)O (some centres not stated) | nt | nt | nt | 7
O=C(CN1CCN(S(=O)(=O)c2ccccc2)CC1)Nc1ccc2c(c1)CCC2 | 3% | -53* | -17% | -25
OCCN1CCN(Cc2cc(Cl)c3cccnc3c2O)CC1 | 11% | ? | nt | -29
COc1ccc(CCN2C(=O)C3C4C=CC(C3C2=O)C2C(=O)N(CCc3ccc(OC)c(OC)c3)C(=O)C42)cc1OC (configuration not stated) | 14% | -19 | nt | 31*
CCCC[C@H]1CCCO[C@@](C(=O)NCc2ccc(C)o2)(C(F)(F)F)C1 | -45% | nt | nt | nt
Cc1ccccc1C(=NCCCN(C)C)c1ccccc1C | -15% | -75* | 2% | -9
SMILES | RGS4 inhibitor | DRD3 antagonist | uPA surface inh | D3 ag
COc1cccc(/C=N/Nc2nc(Nc3ccccc3)nc(-n3nc(C)cc3C)n2)c1O | -19% | -141* | 1% | -46
Cc1c(C(=O)Nc2ccc(F)cc2)oc2ccc(S(=O)(=O)N3CCCCCC3)cc12 | 2% | nt | nt | 4
Cc1ccc(Nc2nc(N/N=C/c3c[nH]c4ccccc34)nc(N3CCOCC3)n2)cc1 | 18% | -21 | -2% | -15
CC(C)NC(=O)Nc1nnc([C@@H]2C[C@H](O)[C@@H](CO)O2)s1 | nt | -20 | nt | 38*
Cc1c(C)n(C)c2ccc(C(=O)NCCCN3CCN(c4ccccc4F)CC3)cc12 | 4%[11.4 µM] | -82* | -15% | -3
CC(CN1CCCC1)OC(=O)c1ccc(Br)cc1 (configuration not stated) | -23% | -67* | 2% | -20
COc1cc(OC)cc(-c2sc3ccc(OC)cc3c2C#CC2(N)CCCCC2)c1 | -8% | 64 | -24% | 36*
CN(C)c1ccc(NC(=O)CSC2=Nc3ccccc3C3=NC(CC(=O)NCc4ccccc4)C(=O)N23)cc1 (configuration not stated) | -49% | nt | nt | -19
CCN(CC)CCOC(=O)c1ccc(NC(=O)CCCN2C(=O)S/C(=C/c3ccc(OC)cc3)C2=S)cc1 | ? | -83* | -12% | -19
CCOc1cc(C(=S)N2CCCC2)ccc1OC | -1% | ? | 1% | 7
C[C@H]1[C@H](c2ccccc2)C[C@@H](C(=O)O)C1(C)C | -21% | -17 | 3% | 32*
C/C=C/COC(=O)c1[nH]c2c(c1C)C(=O)CC(c1ccc(N(C)C)cc1)C2 (configuration not stated) | -28% | -12 | ? | 1
CN(C)C(=O)CSc1nc(-c2ccccc2)nc2c1CCCC2 | -6% | -19 | -7% | -2
Cc1cc(C)cc(-n2cnc3cc(C(=O)NC4CCCCCC4)ccc32)c1 | -6% | nt | nt | -9
Cc1cnc(CN(C)C(=O)c2ccc3oc(Cc4ccccc4)nc3c2)[nH]1 | 27% | -14 | 1% | -6
CCOc1ccccc1NC(=O)CCn1c(-c2ccc(OC)cc2)cc(C(C)=O)c1C | -48% | nt | nt | 1
CC(C)C[C@@H](/C=C/S(C)(=O)=O)NC(=O)[C@H](CC(C)C)NC(=O)[C@H](CC(C)C)NC(=O)OCc1ccccc1 | i | nt | nt | nt
COc1cccc(CNC(=O)c2cnc(N3CCCC3)nc2C)c1 | 5% | nt | nt | 10
CN=c1scc(-c2ccc(OC)cc2)n1/N=C(\C)c1cccnc1 | 13% | 27 | nt | 35*
COc1ccc2nc(NC(=O)c3ccccc3F)sc2c1 | 3% | 17 | 10µM* | -9
Cc1ccc(Cl)cc1N1CCN(C(=O)c2cc(S(=O)(=O)N3CCCC3)c[nH]2)CC1 | -41% | nt | nt | -12
NC(=O)CSc1nnc(NC(=O)c2ccc(S(=O)(=O)N3CCOCC3)cc2)s1 | 3% | -1 | 8% | -2
CC1=CC(=O)C=C(C)C1=NOS(=O)(=O)c1ccccc1 | -9%[11.4 µM] | -56* | -11% | -9
O=C(NC1CCCCC1)C(CCc1ccccc1)N1CCc2ccccc2C1 (configuration not stated) | nt | -59* | nt | -14
